From PubChem BioAssay
Activity calls are given as the source filed them.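 How the source made its calls, unless noted: active means inhibition of the reporter signal at or above 50%; inactive means inhibition below 50%.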

Experiments:
[1] = inhibitors of TNFa-induced NFkB p65 translocation, primary screen, imaging, HUVEC, MLSMR starter and 10KST1 sets (AID 438;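 active means inhibition above 20% together with a positive visual image hit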;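 further: compound added about 3h40 before a 20 min TNFalpha stimulation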;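 on inhibition: signal is the nuclear over cytoplasmic p65 intensity ratio per well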); settings: HUVEC TNFa-induced p65 nuclear translocation; cell count: measured here: nuclei count (cytotoxicity indicator), at 2.08 µM; inhibition: at 2 µM, stronger effect = higher value, 0% TNFa-plus-vehicle, 100% no-TNFa wells
[2] = reduction of polyQ htt aggregates in cells – imaging, exon1htt(103Q)mCFP cells, high-content imaging, primary screen (AID 483;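 active means visual image review flags a hit and inhibition of aggregation exceeds 20%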;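 further: compound exposure lasted 3 days before fixation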;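 on nuclei count: percent of the per-plate median nuclei count of sample wells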); settings: exon1htt(103Q)mCFP cell line, aggregate imaging, at 2 µM; inhibition of aggregation: stronger effect = higher value; nuclei count: measured here: cell count, toxicity
[3] = endothelial E-selectin expression blockers – imaging, HUVEC, immunofluorescence, MLSMR starter and 10KST1 sets, primary screen (AID 487;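 active means visually confirmed hit in the image check and inhibition above 20%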;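 on inhibition: signal is fraction of cell area covered by stained E-selectin grains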;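 on nuclei count: 100% = median nuclei count of all wells on the same plate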); settings: HUVEC TNFalpha-induced E-selectin immunofluorescence imaging, at 2 µM; inhibition: stronger effect = higher value; nuclei count: measured here: cell number, toxicity
[4] = biological target: Voltage-gated potassium channel subunit beta-2 (Rattus norvegicus) (UniProt P62483); assay: inhibitors of rat Kvbeta2 reductase activity – biochemical, NADPH fluorescence, primary screen (AID 622;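 active means fluorescence slope higher than the sample average by over 3 SD, cut at about -0.22 in these data, passing the limit was not always enough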;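 further: slope of raw intensity against log time taken from 70 to 1610 s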); settings: recombinant KvBeta, 4-cyanobenzaldehyde reduction, at 10 µM, stronger effect = higher value
[5] = biological target: Voltage-gated potassium channel subunit beta-2 (Rattus norvegicus) (UniProt P62483); assay: enhancers of rat Kvbeta2 NADPH turnover – biochemical, NADPH fluorescence, primary screen (AID 623;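 active means NADPH fluorescence slope more negative than the mean of all samples by about 3 SD, 99.7% confidence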;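 further: fluorescence intensity change per second fitted from 20 to 320 s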); settings: Recombinant KvBeta, NADPH fluorescence decrease slope, 10 min; at 10 µM; stronger effect = lower value
[6] = biological target: Alpha-2C adrenergic receptor (Homo sapiens) (UniProt P18825); assay: compounds altering alpha2C-coupled GIRK flux – cell-based, HEK293 alpha2C/GIRK1/2, thallium flux, primary screen (AID 624;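 active means fluorescence slope after compound addition differing from the mean of all screened samples at 99.7% confidence, in either direction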;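 further: slope of fluorescence ratio to pre-addition baseline per second over 15 to 24 s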); settings: thallium flux BTC fluorescence, at 10 µM, actives lie on both sides
[7] = blockers of RIG-like receptor reporter activation – cell-based, Sendai virus stimulus, luciferase, 10K MLSCN set, TLR/RLR signaling modifier project, primary screen (AID 602276;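 active means inhibition at or above 50% at 10 µM; inactive means inhibition below 50%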;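 further: firefly luciferase from ISG56 promoter only with Renilla not read in this screen; 0% = Sendai virus plus DMSO and 100% = medium plus DMSO without virus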); settings: HEK293 RL24 IRF3 luciferase reporter, at 10 µM, stronger effect = higher value
[8] = TLR3 IRF3 reporter activation blockers – cell-based, poly I:C stimulus, luciferase, 10K MLSCN set, primary screen (AID 602277); settings: HEK293-TLR3 RL24 IRF3 luciferase reporter, at 10 µM, stronger effect = higher value

Chain of Alpha-2C adrenergic receptor (Homo sapiens) (P18825 whole entry, looked up): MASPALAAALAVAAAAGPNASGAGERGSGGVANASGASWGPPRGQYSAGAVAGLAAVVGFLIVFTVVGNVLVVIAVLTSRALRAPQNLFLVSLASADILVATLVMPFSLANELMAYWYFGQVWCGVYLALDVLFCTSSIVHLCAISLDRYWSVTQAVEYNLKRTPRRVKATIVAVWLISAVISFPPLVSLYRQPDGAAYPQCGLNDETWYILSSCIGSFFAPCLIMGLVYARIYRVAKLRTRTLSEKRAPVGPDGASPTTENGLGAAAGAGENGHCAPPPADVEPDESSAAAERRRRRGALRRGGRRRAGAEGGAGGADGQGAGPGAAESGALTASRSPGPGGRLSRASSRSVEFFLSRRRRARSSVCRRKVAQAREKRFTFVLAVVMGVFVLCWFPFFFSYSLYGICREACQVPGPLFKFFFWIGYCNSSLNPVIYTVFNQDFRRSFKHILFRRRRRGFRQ
Chain of Voltage-gated potassium channel subunit beta-2 (Rattus norvegicus) (P62483 whole entry, looked up): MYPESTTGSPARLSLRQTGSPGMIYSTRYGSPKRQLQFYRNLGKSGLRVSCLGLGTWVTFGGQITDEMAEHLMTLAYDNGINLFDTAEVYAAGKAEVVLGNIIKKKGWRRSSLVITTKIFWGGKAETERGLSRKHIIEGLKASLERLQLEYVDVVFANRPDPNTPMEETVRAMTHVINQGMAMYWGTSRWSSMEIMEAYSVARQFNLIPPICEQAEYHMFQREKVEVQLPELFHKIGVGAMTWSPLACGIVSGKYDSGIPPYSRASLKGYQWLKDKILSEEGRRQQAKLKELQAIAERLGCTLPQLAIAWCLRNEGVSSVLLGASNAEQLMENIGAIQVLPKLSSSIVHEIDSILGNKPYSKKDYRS

Row | Compound | cell count [1] | inhibition [1] | inhibition of aggregation [2] | nuclei count [2] [%] | inhibition [3] | nuclei count [3] [%] | fluorescence slope [4] | NADPH fluorescence slope [5] | slope [6] | inhibition [7] | inhibition [8]
1 | Cc1ccc(S(=O)(=O)NCCOC(=O)Nc2sc(=S)n(C)c2C)cc1 | 466 | 1.6% (inactive) | -2.2% (inactive) | 103 | 15% (inactive) | 108 | -0.5 (inactive) | 3.3e-05 (inactive) | 0.00618 (inactive) | -15% (inactive) | 15.5% (inactive)
2 | O=C(O)Cn1nc2ccccc2n1 | 396 | 5% (inactive) | 10.5% (inactive) | 100 | -55.1% (inactive) | 98.8 | -0.4 (inactive) | 1.5e-05 (inactive) | 0.00551 (inactive) | 14.6% (inactive) | 11.8% (inactive)
3 | O=C(O)CCC(=O)c1c[nH]c2ccccc12 | 458 | 0.5% (inactive) | 20% (inactive) | 103 | -43.2% (inactive) | 105 | -0.457 (inactive) | 9.9e-05 (inactive) | 0.00973 (inactive) | -16.3% (inactive) | 8.52% (inactive)
4 | COc1cc(CN2CCC(C(=O)NC3CCCC3)CC2)ccc1O | 755 | -5.5% (inactive) | -13.7% (inactive) | 64.3 | -29.8% (inactive) | 124 | -0.344 (inactive) | -3.9e-06 (inactive) | 0.00666 (inactive) | 4.81% (inactive) | 13.9% (inactive)
5 | O=C(C1CCCN(S(=O)(=O)c2cnc[nH]2)C1)N1CC(=O)N(CCc2ccccc2)C(=O)C1 (stereo not drawn) | 545 | 3.4% (inactive) | -13.8% (inactive) | 109 | -124% (inactive) | 147 | -0.573 (inactive) | 8.9e-06 (inactive) | 0.0066 (inactive) | 9.42% (inactive) | 20.7% (inactive)
6 | CCOC(=O)c1ccc2nc(C)c3c(c2c1)OC(C)C3 (stereo not drawn) | 308 | -13% (inactive) | 1.1% (inactive) | 94.2 | 9% (inactive) | 122 | -0.349 (inactive) | 1.7e-05 (inactive) | 0.00348 (inactive) | -5.44% (inactive) | 20.2% (inactive)
7 | O=C(Nc1nccs1)c1cccc(NC(=O)C2CC2)c1 | 411 | -0.5% (inactive) | -6.6% (inactive) | 98 | -19% (inactive) | 116 | -0.409 (inactive) | -3.4e-05 (inactive) | 0.00472 (inactive) | 2.3% (inactive) | -13.6% (inactive)
8 | COCCn1c(SCC(=O)Nc2ccc3c(c2)OCCO3)nc2c(c1=O)SC(C)C2 (stereo not drawn) | 715 | -4.4% (inactive) | -19.9% (inactive) | 106 | -36.9% (inactive) | 116 | -0.413 (inactive) | 3.3e-05 (inactive) | 0.00496 (inactive) | -10.2% (inactive) | -0.542% (inactive)
9 | COc1ccccc1CNC(=O)C1CCCN(S(=O)(=O)c2cccc3cccnc23)C1 (stereo not drawn) | 783 | -5.1% (inactive) | -33.4% (inactive) | 102 | -38.9% (inactive) | 108 | -0.592 (inactive) | -5.8e-05 (inactive) | 0.00706 (inactive) | 3.46% (inactive) | 26.9% (inactive)
10 | CCOC(=O)C1CCN(S(=O)(=O)c2cccc(-c3csc(C)n3)c2)CC1 | 234 | 4.4% (inactive) | 8.1% (inactive) | 97.1 | 32.4% (inactive) | 89 | -0.433 (inactive) | -0.000124 (inactive) | 0.0037 (inactive) | 14.1% (inactive) | 2.04% (inactive)
11 | O=C(Nc1cccc(C(F)(F)F)c1)c1ccco1 | 580 | -5.4% (inactive) | 4.3% (inactive) | 113 | -33.8% (inactive) | 99.3 | -0.617 (inactive) | -5.6e-05 (inactive) | 0.00406 (inactive) | -7.21% (inactive) | -42.6% (inactive)
12 | CCN(C1CCCCC1)S(=O)(=O)c1ccc(S(=O)(=O)N2CCN(CCC#N)CC2)cc1 | 870 | 3.3% (inactive) | 8% (inactive) | 102 | -28.6% (inactive) | 108 | -0.584 (inactive) | -1.5e-05 (inactive) | 0.00677 (inactive) | -5.6% (inactive) | 52% (active)
13 | CSc1ccccc1N=CC1=C(O)CC(C)(C)CC1=O | 483 | 7.1% (inactive) | 2.4% (inactive) | 104 | -4.9% (inactive) | 119 | -0.461 (inactive) | -0.000148 (inactive) | 0.00576 (inactive) | 5.59% (inactive) | 17.7% (inactive)
14 | CC1CCN(C(=O)CSc2nnc(Cc3cc(=O)[nH]c(=O)[nH]3)n2-c2ccc(Cl)cc2)CC1 | 713 | -6.3% (inactive) | 14.9% (inactive) | 87.4 | 1.4% (inactive) | 105 | -0.602 (inactive) | -8.2e-06 (inactive) | 0.00679 (inactive) | -3.8% (inactive) | 16.5% (inactive)
15 | C#CCN1C(=O)C(O)(CC(=O)c2cc(OC)ccc2OC)c2ccccc21 (stereo not drawn) | 841 | -2.9% (inactive) | 1.3% (inactive) | 97.5 | -183% (inactive) | 124 | -0.411 (inactive) | -3.9e-05 (inactive) | 0.00497 (inactive) | 17.5% (inactive) | 20% (inactive)
16 | Cc1cccc(N=C2NC(=O)CS2)c1C | 333 | -0.6% (inactive) | -5.7% (inactive) | 109 | 3.7% (inactive) | 93.9 | -0.499 (inactive) | -3.3e-05 (inactive) | 0.00501 (inactive) | 20.6% (inactive) | 22.9% (inactive)
17 | CC1=C(C(N)=O)C(c2cccnc2)n2nc(SCc3ccccc3Cl)nc2N1 (stereo not drawn) | 533 | -21.6% (inactive) | -13.4% (inactive) | 104 | -130% (inactive) | 107 | -0.463 (inactive) | -5.4e-05 (inactive) | 0.00786 (inactive) | -20.3% (inactive) | 19.5% (inactive)
18 | CCCC1(CCC)NC(=O)NC1=O | 548 | -3.3% (inactive) | -41.1% (inactive) | 65.5 | -34.4% (inactive) | 107 | -0.491 (inactive) | -4.7e-05 (inactive) | 0.00587 (inactive) | 6.49% (inactive) | 14.1% (inactive)
19 | Oc1ccc(N2CCN(C(c3ccncc3)c3nnnn3C3CCCC3)CC2)cc1 (stereo not drawn) | 661 | -18.3% (inactive) | -5.2% (inactive) | 101 | -67.5% (inactive) | 115 | -0.502 (inactive) | -4.4e-05 (inactive) | 0.00598 (inactive) | 17% (inactive) | 26.3% (inactive)
20 | Cn1c2c(c(=O)n(C)c1=O)C(CC(=O)Nc1ccccc1)C(=O)N2 (stereo not drawn) | 604 | -3.5% (inactive) | -2.9% (inactive) | 72 | -81.2% (inactive) | 152 | -0.597 (inactive) | -3.5e-05 (inactive) | 0.00726 (inactive) | 10.9% (inactive) | 22.4% (inactive)
21 | Cc1ccc2[nH]cc(C(=O)CN3CCC4(CC3)OCCO4)c2c1 | 355 | 2% (inactive) | 14.9% (inactive) | 88 | -18.9% (inactive) | 122 | -0.619 (inactive) | -9.1e-06 (inactive) | 0.00468 (inactive) | 4.24% (inactive) | 7.68% (inactive)
22 | CCOc1cc(C(=O)Nc2ccon2)cc(OCC)c1OCC | 795 | 0.3% (inactive) | -40.4% (inactive) | 104 | -35.9% (inactive) | 108 | -0.387 (inactive) | 1.3e-05 (inactive) | 0.00341 (inactive) | 17.9% (inactive) | 15.6% (inactive)
23 | CC1CCN(C(=O)CCNS(=O)(=O)c2ccccc2)CC1 | 709 | 0.4% (inactive) | -20.3% (inactive) | 101 | -149% (inactive) | 142 | -0.605 (inactive) | -2.3e-07 (inactive) | 0.00564 (inactive) | -23.4% (inactive) | -31.3% (inactive)
24 | Cc1ccc(-c2nn3c(C)nnc3s2)cc1N | 385 | 7.5% (inactive) | 9.7% (inactive) | 82 | 4.3% (inactive) | 114 | -0.405 (inactive) | -3e-05 (inactive) | 0.00541 (inactive) | -7.7% (inactive) | -47.2% (inactive)
25 | CC(C)n1c(CN2CCN(C)CC2)nc2c1c(=O)n(C)c(=O)n2C | 600 | -5.3% (inactive) | 0.5% (inactive) | 103 | -24.8% (inactive) | 118 | -0.488 (inactive) | -4.5e-05 (inactive) | 0.00573 (inactive) | 22.2% (inactive) | 22.9% (inactive)
26 | CCCCCCOC(=O)C(C#N)c1nc2ccccc2nc1N1CCCCC1 (stereo not drawn) | 513 | 5.7% (inactive) | 6.3% (inactive) | 89.3 | -28.3% (inactive) | 137 | -0.393 (inactive) | 3.7e-05 (inactive) | 0.00357 (inactive) | 6.89% (inactive) | 23.9% (inactive)
27 | CCOC(=O)c1ccccc1NC(=O)c1ccc2c(=O)n3c(nc2c1)CCCCC3 | 472 | 15.6% (inactive) | 9.6% (inactive) | 114 | -28.3% (inactive) | 81.5 | -0.399 (inactive) | -1.5e-05 (inactive) | 0.00636 (inactive) | 2.48% (inactive) | 32.9% (inactive)
28 | COc1ccc(C)cc1NC(=O)CN(Cc1nnc(-c2ccc(Cl)cc2)o1)C1CCCC1 | 392 | 2.4% (inactive) | -4.1% (inactive) | 85.9 | -43.8% (inactive) | 110 | -0.478 (inactive) | 2.2e-05 (inactive) | 0.00634 (inactive) | -26.9% (inactive) | -33.6% (inactive)
